Bioassay records as filed in PubChem.
Only some compounds are listed: those with a hit (about 8.1% of all), similar ones and a draw of the others.
Hedgehog inh = Sonic Hedgehog pathway inhibition | Shh-LIGHT2 Gli-luciferase reporter, 30 h | inhibition, % (concentration not given with the values) | actives 2.1% (n = 22,000) | AID 2313;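 active = mean inhibition across valid replicates above about 65%, limit read from the data; inconclusive = mean under the limit, yet half or more replicates past it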;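 also: pathway switched on by Shh-conditioned medium diluted 1 in 25 in low serum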
MITF inh = inhibitors of MITF. TRPM1 promoter luciferase, luminescence, 24 h. inhibition, % (concentration not given with the values). actives 0.28% (n = 37,000); in the data active = inhibition above about 85%; inconclusive = no clear call, values can overlap the other calls; inactive = below about 68%;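 also: human melanocyte line stably carrying TRPM1 promoter luciferase reporter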
NOMO-1 viab = STK33 inhibitor candidate reducing NOMO-1 cell viability; actives 7.5% (n = 37,000); NOMO-1 AML viability, CellTiter-Glo luminescence, 72 h; inhibition, % (test concentration not listed); in the data active = inhibition above about 80%; inconclusive = no clear call, values can overlap the other calls
PD-1 reversal = activators reversing PD-1 mediated T-cell inhibition. primary human CD4 T cells, PD-L1 beads, CellTiter-Glo 96 h. activation, % (test concentration not listed). 29,000 tested, under 10 active; call rule not given here;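 also: 0% = median vehicle wells and 100% = positive control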
An asterisk follows results filed as active; ? = inconclusive; · = no result given.

SMILES | Hedgehog inh | MITF inh | NOMO-1 viab | PD-1 reversal
C[C@H](CO)N1C[C@H](C)[C@H](CN(C)S(=O)(=O)c2ccc(Cl)cc2)Oc2ccc(NC(=O)CCC(F)(F)F)cc2CC1=O | -12.4 | 19.1 | 121.4* | ·
C[C@@H]1CN([C@@H](C)CO)C(=O)Cc2cc(NC(=O)Nc3ccccc3)ccc2O[C@@H]1CN(C)S(=O)(=O)c1ccc(Cl)cc1 | 27.4 | 22.4 | 77.1 | -2.6
C[C@@H]1CN([C@@H](C)CO)C(=O)c2cc(NC(=O)Nc3ccc(F)cc3)ccc2O[C@@H]1CN(C)Cc1ccc(Oc2ccccc2)cc1 | 40.3 | 51.2 | 117.5* | -6.2
COC(=O)c1cc(-c2ccccc2)sc1NC(=S)Nc1cn(C)nc1C | · | -2.9 | 39.8 | -1.5
C[C@H]1CN([C@@H](C)CO)C(=O)c2cccc(NC(=O)Nc3cccc4ccccc34)c2O[C@H]1CN(C)Cc1ccc(C(=O)Nc2ccccc2N)cc1 | · | 15.4 | 128.5* | -2.3
CC12CC3(C)CC(C)(C1)CC(C(=O)NC(=S)NC(C)(C)C)(C2)C3 | -8.0 | -2.1 | 35.0 | -0.1
C/C(=N\O)C12CC3(C)CC(C)(CC(C)(C3)C1)C2 | -20.3 | -16.7 | 120.2* | -2.2
C[C@H](CO)N1C[C@H](C)[C@@H](CN(C)Cc2ccncc2)Oc2ccc(NC(=O)Nc3ccc(C(F)(F)F)cc3)cc2C1=O | -4.7 | -42.4 | 20.5 | ·
C[C@H](CO)N1C[C@H](C)[C@@H](CN(C)Cc2ccc(C(=O)Nc3ccccc3N)cc2)Oc2c(NS(=O)(=O)c3ccc(F)cc3)cccc2C1=O | · | 15.1 | 42.8 | -0.8
N#Cc1cnc2c(C(N)=O)cnn2c1N | 3.5 | 4.9 | 5.9 | 0.2
O=c1c(-c2ccc(O)cc2)coc2cc(O[C@@H]3O[C@H](CO)[C@@H](O)[C@H](O)[C@H]3O)cc(O)c12 | -25.0 | 16.8 | 96.2* | 0.7
CC(C)=CCOc1cc2oc(=O)ccc2cc1O | 7.5 | 7.0 | 108.6* | ·
COc1cc2c(cc1OC)[C@H]1[C@@H](C)c3ccc(OC)c(OC)c3CN1CC2 | -7.8 | · | · | ·
O=C(CSc1nc2c(c(C(F)(F)F)n1)CCc1ccccc1-2)Nc1ccc(Cl)cc1 | · | 13.6 | -11.2 | 1.5
Cc1ccc(S(=O)(=O)Nc2cccc3c2O[C@@H](CN(C)Cc2ccc(C(=O)Nc4ccccc4N)cc2)[C@@H](C)CN([C@@H](C)CO)C3=O)cc1 | · | 30.5 | 133.8* | -1.2
COc1ccc(CN(C)C[C@H]2Oc3ccc(NS(=O)(=O)c4ccc(F)cc4)cc3CC(=O)N([C@H](C)CO)C[C@H]2C)cc1 | · | -13.8 | 18.3 | 0.8
C[C@@H]1CN([C@H](C)CO)C(=O)Cc2cc(NC(=O)Nc3ccc4c(c3)OCO4)ccc2O[C@H]1CN(C)S(=O)(=O)c1ccc(F)cc1 | -15.5 | 3.4 | 18.4 | -0.6
COc1ccccc1CNC(=O)c1cc(-c2ccccn2)nc2c(Cl)cccc12 | · | 47.2 | 92.1* | ·
C[C@H](CO)N1C[C@H](C)[C@@H](CN(C)Cc2ccc(Oc3ccccc3)cc2)Oc2ccc(NC(=O)Nc3ccc4c(c3)OCO4)cc2C1=O | · | -7.5 | 32.0 | -0.1
COc1ccc(NC(=O)Nc2ccc3c(c2)CC(=O)N([C@@H](C)CO)C[C@H](C)[C@@H](CN(C)S(=O)(=O)c2ccc(Cl)cc2)O3)cc1 | 74.1* | 9.1 | 28.9 | -1.2
O=C1C=CC(=C(c2ccc(O)cc2)c2ccc(O)cc2)C=C1 | 65.6* | 68.0 | 108.4* | ·
c1ccc2c(c1)NC(c1ccc3c(c1)CCO3)n1cccc1-2 (centres undefined) | ? | -5.0 | 52.4 | -0.5
C[C@@H]1CN([C@@H](C)CO)C(=O)c2cc(NC(=O)Nc3ccc4c(c3)OCO4)ccc2O[C@H]1CN(C)Cc1ccc(-c2ccccc2)cc1 | · | 19.8 | 115.5* | 1.7
Cc1ccc(/C(C#N)=C/c2ccc(N(C)C)cc2)cc1 | -88.1 | 41.8 | 115.6* | -1.9
C[C@H](CO)N1C[C@H](C)[C@H](CN(C)S(=O)(=O)c2ccc(Cl)cc2)Oc2c(NC(=O)c3nc4ccccc4s3)cccc2C1=O | 3.3 | 19.5 | 92.7* | -0.7
C[C@@H]1CCCCO[C@@H](CN(C)Cc2ccc(Cl)c(Cl)c2)[C@@H](C)CN([C@H](C)CO)C(=O)c2cc(NC(=O)Nc3ccccc3)ccc2O1 | -5.3 | 14.7 | 102.9* | -1.7
COc1ccccc1OCC(=O)Nc1cccc(-c2nnc(-c3ccccc3)o2)c1 | · | -99.5 | -19.3 | 0.7
C[C@@H]1CN([C@H](C)CO)C(=O)c2cccc(NC(=O)Nc3ccc(F)cc3)c2O[C@H]1CN(C)S(=O)(=O)c1ccc(Cl)cc1 | -6.8 | -6.2 | 12.0 | ·
